In experiment [1] the target is human Retinoid X Receptor beta (RXRb), RXRB (gene 6257) (UniProt P28702). In words: ATG_RXRb_TRANS: Attagene TRANS-FACTORIAL HepG2 Assay for human Retinoid X Receptor beta (RXRb) (AID 2283013; active = hit-call score of the fitted dose curve at least 0.9, where 1 is the maximum). The method, boiled down:
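Readout is reporter transcript induction after 24 h dosing. It is measured by RT-PCR of total RNA followed by fluorescent capillary electrophoresis. HepG2 liver cells carry transfected multiple reporter units driven by an exogenous RXRb-Gal4 fusion; activity is relative to DMSO.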

The target of experiment [2] is human Thyroid Receptor alpha (THRa1), THRA (gene 7067) (UniProt P10827). Kind of experiment: ATG_THRa1_TRANS: Attagene TRANS-FACTORIAL HepG2 Assay for human Thyroid Receptor alpha (THRa1) (AID 2283014; active = hit-call score of the fitted dose curve at least 0.9, where 1 is the maximum). The method, boiled down: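 Transcripts from GAL4-UAS-driven reporters, measured after 24 h compound exposure by RT-PCR plus capillary electrophoresis of 6-FAM-labeled fragments, were fitted for gain of signal relative to DMSO. Cells: transiently transfected HepG2 expressing NR-Gal4 chimeras.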

Experiment [3] addresses Retinoic acid receptor RXR-alpha (Homo sapiens) (UniProt P19793). Kind of experiment: ATG_RXRa_TRANS: Attagene TRANS-FACTORIAL HepG2 Assay for human Retinoid X Receptor alpha (RXRa) (AID 2283012; active = hit-call score of the fitted dose curve at least 0.9, where 1 is the maximum). The method, boiled down:
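TRANS format reporting activity of exogenous RXRa-Gal4 chimera in transiently transfected HepG2, 24 h exposure. Reporter transcripts quantified by RT-PCR with capillary electrophoresis, with gain of signal scored relative to DMSO.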

In experiment [4] the target is human Vitamin D Receptor (VDR), VDR (gene 7421) (UniProt P11473). In words: ATG_VDR_TRANS: Attagene TRANS-FACTORIAL HepG2 Assay for human Vitamin D Receptor (VDR) (AID 2283022; active = hit-call score of the fitted dose curve at least 0.9, where 1 is the maximum). The method, boiled down: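 Transactivation by an exogenous VDR-Gal4 chimera in transiently transfected HepG2 cells was measured as reporter transcript level 24 hours after chemical treatment. RT-PCR products were analysed by capillary electrophoresis and fitted in the positive direction relative to DMSO.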

Read-out in experiment [5]: E-selectin (Homo sapiens) (UniProt P16581)
Kind of experiment: BSK_3C_Eselectin: BioMAP Diversity Plus: 3C Assay for Eselectin Biomarker Activity (AID 2283015).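 As to outcome: cell surface E-selectin protein quantified by ELISA 24 h after dosing.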 The conditions noted are these: primary human endothelial cells (HUVEC); actives raise or lower the signal. The method, boiled down: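 E-selectin ELISA readout, fitted bidirectionally relative to DMSO, taken 24 h post-dosing in HUVEC cultures of the 3C system. Overt cytotoxicity tracked with sulforhodamine B staining of parallel wells.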

Read-out in experiment [6]: Interleukin-1 alpha (IL1a), IL1A (gene 3552)
In words: BSK_BE3C_IL1a: BioMAP Diversity Plus: BE3C Assay for Interleukin-1 alpha (IL1a) Biomarker Activity (AID 2283016). The conditions noted are these: primary human bronchial epithelial cells; actives raise or lower the signal. The method, boiled down: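 IL-1a measured by ELISA after 24 h treatment of human primary bronchial epithelial cells, with gain or loss of signal fitted versus DMSO. Parallel cultures stained with SRB gauge overt cytotoxicity.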

Read-out in experiment [7]: Monocyte Chemoattractant Protein-1 (MCP1), CCL2 (gene 6347)
In words: BSK_3C_MCP1: BioMAP Diversity Plus: 3C Assay for Monocyte Chemoattractant Protein-1 (MCP1) Biomarker Activity (AID 2283017). The conditions noted are these: primary human endothelial cells (HUVEC); actives raise or lower the signal. Put shortly:
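MCP-1 was measured by ELISA 24 h after dosing in primary HUVEC 3C cultures and fitted in both directions relative to DMSO; cytotoxicity was checked by SRB total-protein staining in parallel wells.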

Read-out in experiment [8]: Monocyte Chemoattractant Protein-1 (MCP1), CCL2 (gene 6347)
Kind of experiment: BSK_4H_MCP1: BioMAP Diversity Plus: 4H Assay for Monocyte Chemoattractant Protein-1 (MCP1) Biomarker Activity (AID 2283018). The conditions noted are these: primary human endothelial cells (HUVEC); actives raise or lower the signal. Put shortly: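 ELISA of MCP-1 (CCL2) 24 h after chemical dosing of HUVEC in the BioMAP 4H system. Gain or loss versus DMSO fitted; parallel SRB staining (560 nm) tracked overt cytotoxicity.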

Read-out in experiment [9]: Human Leukocyte Antigen - DR isotype (HLADR), HLA-DRA (gene 3122)
Kind of experiment: BSK_3C_HLADR: BioMAP Diversity Plus: 3C Assay for Human Leukocyte Antigen - DR isotype (HLADR) Biomarker Activity (AID 2283019).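 Also: ELISA of cell-surface HLA-DR on HUVEC 24 h after dosing.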 The conditions noted are these: primary human endothelial cells (HUVEC); actives raise or lower the signal. The method, boiled down:
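Bidirectional fitting against DMSO was applied to the HLA-DR ELISA signal from human umbilical vein endothelial cells, 24 h post-dose. Cytotoxicity came from parallel SRB total-protein staining; 3C proliferation was counted by SRB at 48 h.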

Read-out in experiment [10]: Interleukin-8 (IL8), CXCL8 (gene 3576)
Kind of experiment: BSK_3C_IL8: BioMAP Diversity Plus: 3C Assay for Interleukin-8 (IL8) Biomarker Activity (AID 2283020). Conditions: primary human endothelial cells (HUVEC); actives raise or lower the signal. The method, boiled down: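 IL-8 was measured by ELISA in HUVEC cultures 24 h after chemical dosing, with gain or loss of signal fitted relative to DMSO. Parallel SRB total-protein staining tracked overt cytotoxicity.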

A short description of experiment [11]: BSK_3C_SRB: Viability Assessment in the BioMAP Diversity Plus: 3C Assay (AID 2283023).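 Also: fitted both ways against DMSO so a hit may be signal rise or drop.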 Conditions: primary human endothelial cells (HUVEC). Put shortly:
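Cytotoxicity readout in parallel HUVEC 3C cultures: after 24 h compound exposure, cells fixed with 10% TCA, stained with 0.1% SRB and read at 560 nm. Gain or loss relative to DMSO fitted.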

Read-out in experiment [12]: Matrix Metallopeptidase 1 (MMP1), MMP1 (gene 4312)
In words: BSK_BE3C_MMP1: BioMAP Diversity Plus: BE3C Assay for Matrix Metallopeptidase 1 (MMP1) Biomarker Activity (AID 2283024). Conditions: primary human bronchial epithelial cells; actives raise or lower the signal. The method, boiled down: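 ELISA measurement of MMP-1 after 24 h compound exposure of primary human bronchial epithelial cells. Changes in either direction fitted relative to DMSO; parallel SRB staining checked overt cytotoxicity.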

The nature of experiment [13]: BSK_3C_Vis: BioMAP Diversity Plus: 3C Assay for Morphology Visualization (AID 2283025).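 Also: fitted both ways so gain or loss versus DMSO counts.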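 As to AC50: light microscopy image of cell morphology used as background control.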 The conditions noted are these: primary human endothelial cells (HUVEC). Put shortly:
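Light-microscopy visualization of HUVEC cultures at 24 h post-treatment, with DMSO as baseline for bidirectional fitting.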

The nature of experiment [14]: BSK_4H_SRB: Viability Assessment in the BioMAP Diversity Plus: 4H Assay (AID 2283027).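 Also: cells exposed to compound for 24 h before staining.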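 As to AC50: curves fitted both ways versus DMSO so AC50 may be loss or gain.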 The conditions noted are these: primary human endothelial cells (HUVEC). The method, boiled down: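 HUVEC, 24 h post-dose; 10% TCA fix, 0.1% SRB stain, A560 nm. Total protein = overt cytotoxicity, parallel to biomarker read. Bidirectional fit vs DMSO baseline.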
Experiment [15] in a line: BSK_BE3C_SRB: Viability Assessment in the BioMAP Diversity Plus: BE3C Assay (AID 2283028). Conditions: primary human bronchial epithelial cells. Put shortly:
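Cytotoxicity read-out: SRB (0.1%) staining of TCA-fixed (10%) human lung bronchial epithelial cells, absorbance 560 nm, 24 h post-dosing. Curves fitted both directions relative to DMSO.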

Read-out in experiment [16]: Thrombomodulin, THBD (gene 7056)
Kind of experiment: BSK_3C_Thrombomodulin: BioMAP Diversity Plus: 3C Assay for Thrombomodulin Biomarker Activity (AID 2283029). The conditions noted are these: primary human endothelial cells (HUVEC); actives raise or lower the signal. Put shortly:
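ELISA measurement of thrombomodulin on HUVEC surface 24 h after chemical dosing; activity fitted in both directions relative to DMSO vehicle.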

Read-out in experiment [17]: Urokinase-type plasminogen activator receptor (uPAR), PLAUR (gene 5329)
Kind of experiment: BSK_4H_uPAR: BioMAP Diversity Plus: 4H Assay for Urokinase-type plasminogen activator receptor (uPAR) Biomarker Activity (AID 2283030). Conditions: primary human endothelial cells (HUVEC); actives raise or lower the signal. Put shortly:
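uPAR level read by ELISA on HUVEC cultures (BioMAP 4H) 24 h post-dosing, analyzed for gain or loss relative to DMSO. Parallel SRB staining assessed overt cytotoxicity.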

Read-out in experiment [18]: Monokine induced gamma interferon (MIG), CXCL9 (gene 4283)
Kind of experiment: BSK_3C_MIG: BioMAP Diversity Plus: 3C Assay for Monokine induced gamma interferon (MIG) Biomarker Activity (AID 2283021).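 Also: MIG protein level measured by immunoassay in the treated endothelial cultures.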 The conditions noted are these: primary human endothelial cells (HUVEC); actives raise or lower the signal. The method, boiled down:
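ELISA measurement of MIG in human umbilical vein endothelial cells 24 h after treatment. Cytotoxicity tracked by SRB staining in parallel cultures; gain or loss of signal fitted relative to DMSO.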

Inconclusive results are not listed. Some compounds were tested as several samples or in several runs, with calls that do not always agree. Calls of active or inactive are those of the source. The calls were made as follows, unless noted: active = hit-call score of the fitted dose curve at least 0.9, where 1 is the maximum; inactive = score below 0.9.

human Retinoid X Receptor beta (RXRb), RXRB (gene 6257), sequence (P28702 whole entry, looked up, the tested form may be a part): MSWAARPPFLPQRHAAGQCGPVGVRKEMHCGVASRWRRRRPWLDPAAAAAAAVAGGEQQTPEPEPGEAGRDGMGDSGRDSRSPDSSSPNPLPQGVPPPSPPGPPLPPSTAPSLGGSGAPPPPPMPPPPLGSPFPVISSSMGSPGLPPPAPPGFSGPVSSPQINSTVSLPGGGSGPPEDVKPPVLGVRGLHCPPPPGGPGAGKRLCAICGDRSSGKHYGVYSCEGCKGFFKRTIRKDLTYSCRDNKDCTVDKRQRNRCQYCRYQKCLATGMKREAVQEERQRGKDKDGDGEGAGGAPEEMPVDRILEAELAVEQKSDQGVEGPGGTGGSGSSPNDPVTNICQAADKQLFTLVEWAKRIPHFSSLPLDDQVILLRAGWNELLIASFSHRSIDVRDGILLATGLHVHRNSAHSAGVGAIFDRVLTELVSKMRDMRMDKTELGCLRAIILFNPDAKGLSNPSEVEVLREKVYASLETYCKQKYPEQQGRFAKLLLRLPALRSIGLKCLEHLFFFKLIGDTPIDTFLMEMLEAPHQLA
human Thyroid Receptor alpha (THRa1), THRA (gene 7067), sequence (P10827 whole entry, looked up, the tested form may be a part): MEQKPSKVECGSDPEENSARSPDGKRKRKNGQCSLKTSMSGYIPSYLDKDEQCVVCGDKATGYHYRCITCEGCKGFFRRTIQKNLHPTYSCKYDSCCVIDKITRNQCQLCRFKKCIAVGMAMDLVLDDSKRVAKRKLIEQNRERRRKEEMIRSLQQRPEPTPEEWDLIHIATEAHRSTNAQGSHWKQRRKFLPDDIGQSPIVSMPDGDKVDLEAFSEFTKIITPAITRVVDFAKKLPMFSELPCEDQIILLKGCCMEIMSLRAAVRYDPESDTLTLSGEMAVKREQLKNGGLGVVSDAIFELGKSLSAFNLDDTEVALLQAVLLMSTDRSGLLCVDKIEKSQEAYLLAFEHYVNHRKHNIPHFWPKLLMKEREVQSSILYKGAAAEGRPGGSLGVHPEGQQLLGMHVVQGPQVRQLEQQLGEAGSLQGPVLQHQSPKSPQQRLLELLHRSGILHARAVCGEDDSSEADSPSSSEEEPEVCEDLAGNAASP
human Vitamin D Receptor (VDR), VDR (gene 7421), sequence (P11473 whole entry, looked up, the tested form may be a part): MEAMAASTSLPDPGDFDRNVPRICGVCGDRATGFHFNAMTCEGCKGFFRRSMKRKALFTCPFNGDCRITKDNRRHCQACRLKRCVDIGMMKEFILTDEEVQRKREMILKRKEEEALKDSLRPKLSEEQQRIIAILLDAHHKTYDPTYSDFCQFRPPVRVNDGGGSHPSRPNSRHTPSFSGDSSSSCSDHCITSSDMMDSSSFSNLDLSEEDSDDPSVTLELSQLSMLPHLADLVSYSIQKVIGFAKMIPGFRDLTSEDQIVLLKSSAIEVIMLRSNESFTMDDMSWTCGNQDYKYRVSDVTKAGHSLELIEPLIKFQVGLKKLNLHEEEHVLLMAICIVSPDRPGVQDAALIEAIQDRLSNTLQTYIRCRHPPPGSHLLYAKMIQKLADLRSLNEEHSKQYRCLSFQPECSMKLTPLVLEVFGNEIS
Retinoic acid receptor RXR-alpha (Homo sapiens), sequence (P19793 whole entry, looked up, the tested form may be a part): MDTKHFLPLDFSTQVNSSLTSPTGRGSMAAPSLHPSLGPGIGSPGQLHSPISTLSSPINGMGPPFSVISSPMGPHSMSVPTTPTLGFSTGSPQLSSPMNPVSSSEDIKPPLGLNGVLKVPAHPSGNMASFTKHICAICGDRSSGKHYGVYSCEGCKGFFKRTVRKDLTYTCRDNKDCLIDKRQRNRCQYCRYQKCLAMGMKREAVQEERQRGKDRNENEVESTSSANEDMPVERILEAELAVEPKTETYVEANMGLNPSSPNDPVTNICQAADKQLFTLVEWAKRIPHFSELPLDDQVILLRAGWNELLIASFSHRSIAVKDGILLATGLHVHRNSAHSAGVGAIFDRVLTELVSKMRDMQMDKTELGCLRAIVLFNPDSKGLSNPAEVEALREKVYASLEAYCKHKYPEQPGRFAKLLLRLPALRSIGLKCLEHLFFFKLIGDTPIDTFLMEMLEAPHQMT
E-selectin (Homo sapiens), sequence (P16581 whole entry, looked up): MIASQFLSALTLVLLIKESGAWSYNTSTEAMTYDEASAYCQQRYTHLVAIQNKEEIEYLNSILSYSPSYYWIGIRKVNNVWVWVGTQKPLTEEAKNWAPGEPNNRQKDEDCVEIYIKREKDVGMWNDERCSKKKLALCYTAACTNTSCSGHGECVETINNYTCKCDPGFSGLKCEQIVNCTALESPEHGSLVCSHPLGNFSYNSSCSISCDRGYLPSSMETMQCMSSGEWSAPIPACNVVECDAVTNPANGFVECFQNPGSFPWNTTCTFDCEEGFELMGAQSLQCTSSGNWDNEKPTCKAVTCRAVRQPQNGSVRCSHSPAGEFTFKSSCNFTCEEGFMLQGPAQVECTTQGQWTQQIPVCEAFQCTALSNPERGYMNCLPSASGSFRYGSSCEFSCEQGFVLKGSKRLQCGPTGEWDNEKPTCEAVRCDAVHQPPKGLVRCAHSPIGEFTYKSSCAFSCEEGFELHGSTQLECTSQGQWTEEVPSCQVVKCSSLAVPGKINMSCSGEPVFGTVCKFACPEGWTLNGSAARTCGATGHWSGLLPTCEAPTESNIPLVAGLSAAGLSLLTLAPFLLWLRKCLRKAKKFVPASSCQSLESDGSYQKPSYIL

Take `CC1=CC(=O)c2ccccc2C1=O`: the compound was classed as inactive in experiment [1] and in [2].

By AC50 is commonly meant the concentration at which the activity in the assay is half-maximal. Consider `CCOC(C)=O`, for which, in experiment [1], the AC50 is 26.6 µM (active) and the outcome was inactive. In addition, the compound was called inactive in experiment [2].

Regarding `FC(F)(F)C1(F)C(F)(F)C(F)(F)C(F)(F)C(F)(C(F)(F)F)C1(F)F` (centres undefined), the compound was called inactive in experiment [3] and in experiment [4].

On to `C=Cc1ccc(O)c(OC)c1`, for which the result in [1], in experiment [2] and in experiment [4] was inactive.

With `Cc1ccccc1OCC(=O)O`, the compound was called inactive in experiment [1].

In the case of `CCCCC=O`, the outcome in experiment [3], in experiment [5], in experiment [6], in experiment [7], in [8] and in experiment [9] was inactive. Besides, the outcome in [10], in experiment [11], in experiment [12], in experiment [13], in experiment [14] and in [15] was inactive. For the same compound, the outcome in experiment [16] and in experiment [17] was inactive.

As for `CC=O`, the outcome in experiment [3], in [2] and in [4] was inactive.

`O=CC(F)(F)C(F)(F)C(F)(F)F`: the compound was called inactive in experiment [3], in [2] and in experiment [4].

Regarding `FC(F)(F)C(F)(F)C(F)(F)Br`, the compound was classed as inactive in experiment [1] and in experiment [2].

Regarding `C[C@]12CC[C@@H]3c4ccc(O)cc4CC[C@H]3[C@@H]1CC[C@@H]2OC(=O)CCC1CCCC1`, in experiment [1], the AC50 is 169 µM (active).

In the case of `CCCCCCCCCCCCCC[n+]1ccccc1`, the result in [1], in experiment [2] and in experiment [4] was inactive.

Turning to `c1cc[nH]c1`, in [1], the result was inactive.

For `Cc1cc(Cc2cc(C)cc(C(C)(C)C)c2O)c(O)c(C(C)(C)C)c1`, the result in [1], in experiment [2] and in experiment [4] was inactive.

In the case of `Cc1cncc(C)c1`, the outcome in experiment [1] was inactive.

Consider `CCCCCCCCC1CCC(=O)O1` (centres undefined), for which the result in experiment [3], in experiment [2] and in experiment [4] was inactive.

As for `CCN(CCC#N)c1ccccc1`, in experiment [1], the outcome was inactive.

With `FC(F)(F)N1C(F)(F)C(F)(F)OC(F)(F)C1(F)F`, the compound was called inactive in experiment [1] and in [2].

For the compound `C=CC(=O)OCCC(F)(F)C(F)(F)C(F)(F)C(F)(F)C(F)(F)C(F)(F)C(F)(F)C(F)(F)F`, the call in [1], in [2], in experiment [5], in experiment [6], in [7] and in experiment [8] was inactive. Also, the outcome in experiment [10], in experiment [11], in experiment [12], in experiment [14], in experiment [15] and in [16] was inactive. Moreover, the result in experiment [17] was inactive.

As for `CCCCCCCCCCCCCCCCCC[N+](C)(C)Cc1ccccc1`, the call in [1], in experiment [4], in experiment [15] and in experiment [16] was inactive. The AC50 in experiment [2] is 50 µM (active); in [5], 2.68 µM (active); in experiment [6] it was 3.96 µM (active); in experiment [7] it was 0.716 µM (active); in experiment [8], 0.929 µM (active); in experiment [10], 4.38 µM (active). In addition, the AC50 in experiment [18] was 5.26 µM (active); in [11], 0.299 µM (active); in experiment [12], 10 µM (active); in [13] it was 0.425 µM (active); in experiment [14], 2.63 µM (active); in experiment [17], 0.59 µM (active).

In the case of `FCOC(C(F)(F)F)C(F)(F)F`, the outcome in [3] and in [4] was inactive.

For the origin of these results see PubChem BioAssay (EPA / NIEHS).
